Test results reported in the supplement of paper PMC3334620.
Whole data set: some 33,000 sequences, median “E-score (-0.5 to 0.5)” near -0.016, cut for the highest 2% near 0.3. The sample as a whole holds a higher share of the highest values than the screen did.

Target: T1, Yer184c (UniProt P39961)
T1 sequence: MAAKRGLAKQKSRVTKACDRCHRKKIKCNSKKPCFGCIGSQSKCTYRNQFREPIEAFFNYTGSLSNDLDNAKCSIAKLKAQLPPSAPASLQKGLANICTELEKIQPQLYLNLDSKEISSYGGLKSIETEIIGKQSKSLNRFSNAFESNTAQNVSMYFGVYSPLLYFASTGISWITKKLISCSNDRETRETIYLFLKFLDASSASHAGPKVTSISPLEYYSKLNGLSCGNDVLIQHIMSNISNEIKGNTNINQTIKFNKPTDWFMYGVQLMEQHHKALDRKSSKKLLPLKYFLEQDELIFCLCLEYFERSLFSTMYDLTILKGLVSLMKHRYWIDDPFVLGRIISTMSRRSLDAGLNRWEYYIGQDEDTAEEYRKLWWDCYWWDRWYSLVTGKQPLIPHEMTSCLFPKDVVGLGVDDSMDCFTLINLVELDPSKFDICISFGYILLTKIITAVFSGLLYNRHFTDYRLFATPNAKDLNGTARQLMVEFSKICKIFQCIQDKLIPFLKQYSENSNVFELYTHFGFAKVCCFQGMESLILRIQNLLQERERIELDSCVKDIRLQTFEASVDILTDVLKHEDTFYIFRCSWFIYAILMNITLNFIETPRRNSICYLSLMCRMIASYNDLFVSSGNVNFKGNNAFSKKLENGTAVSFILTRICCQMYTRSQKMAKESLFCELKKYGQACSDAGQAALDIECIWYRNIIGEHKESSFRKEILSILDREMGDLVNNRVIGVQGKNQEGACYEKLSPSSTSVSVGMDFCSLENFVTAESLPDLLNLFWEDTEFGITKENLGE
Assay: PBM E-score (8-mer binding enrichment) (E-score (-0.5 to 0.5)); higher = stronger / more preferred TF binding
Details: protein concentration: 100 nM; construct: GST-full length
In short: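 Detection of bound protein used fluorescent anti-GST, with scans normalised by masliner. The proteins were GST-tagged yeast transcription factors applied at about 100-200 nM to universal all-10-mer Agilent arrays made double-stranded by primer extension. Each ungapped eight-base word, pooled with its reverse complement, was scored with an E-score from the Universal PBM Analysis Suite.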

Sequence | PBM E-score
AGTGCACT | 0.067
TACGTCTA | -0.127
CGCGTAGC | -0.0173
GGCGGAAA | 0.108
CATTCGGG | 0.141
GACGGCCC | -0.168
CGATTCAA | -0.0538
TACGAAGA | 0.05
AGGCTCAA | -0.157
ACGGCAGG | -0.117
ATCCGTTC | 0.29
CCCGAGAA | 0.234
AATGCCTA | -0.0279
CGGGAACA | 0.313
CCGCCGCA | 0.0998
CAAATCGC | -0.0704
CGGCACCC | 0.048
AGTCCGAG | 0.268
AGAACGGC | 0.176
CTCGGCAA | 0.319
CATGCTTA | -0.103
TATTCTAA | 0.181
GATCCGGC | 0.354
CATGCCAG | -0.161
CCGGAAGG | 0.28

Sequence | PBM E-score
AAATCGAT | 0.0714
CCGTCTCG | 0.159
AGAGATCC | -0.00438
CCGGATCC | 0.372
ACGGATTG | 0.161
CGGATCAG | 0.224
CGGCTAGA | 0.306
CGCCGAGA | 0.346
GCACCGGA | 0.33
CTATATAC | 0.247
GACGAAGA | 0.0167
ACAGCCGG | 0.343
ACACCGGA | 0.246
GCGGGAAC | -0.00769
GTAATTAA | 0.143
AACCCGGG | 0.325
GCGCGGCA | 0.158
AATTTATA | 0.24
AACCGGTT | 0.359
GGCTTAAC | -0.0348
TATATAAA | 0.289
TCCGCCGA | 0.316
AGGAGCCG | 0.0636
GCCCGCAC | -0.0678
AGGTCGGG | -0.168

Sequence | PBM E-score
ATTTTTAA | 0.333
ATTCCTGG | -0.138
CAGTATAC | -0.0142
CGCCGATC | 0.129
AGTAACCG | 0.117
ACGGAACT | 0.197
AAGTCTCT | -0.246
AATATTCA | 0.037
ATAACAAA | 0.357
GCCCGGAA | 0.359
ACCGCTCG | -0.135
AAGATAGT | 0.108
GTAGCTAA | -0.0505
GTTTGCCA | -0.0315
GTATCTTA | 0.197
AGCTAGAT | -0.104
TAGATGGA | -0.162
ATCGCCGC | 0.206
CGGTTCGC | 0.0153
TACCTCAA | -0.122
AAATATAT | 0.305
GACCGGCC | 0.203
ACCCAAGG | -0.162
GTCATTCA | 0.0449
CAGCTCCG | 0.222

Sequence | PBM E-score
GGGAATAC | 0.0278
ATTGCAAC | 0.0297
ACTGCCTC | -0.229
TTCGGAAA | 0.402
AATCGGAT | 0.327
ACCGGACA | 0.122
GCCCATCC | -0.224
GCAGGGCA | -0.0295
CGGTTAAG | 0.269
CAACCGAA | 0.258
AACAAGAC | 0.105
GGCTGAAC | 0.0871
CCGGCCGC | 0.304
ACTCTGCG | 0.013
CATCGGAC | 0.174
CCCGCCGA | 0.193
GTGCACAA | -0.028
CCTCCCCG | -0.0343
CGGGACCA | -0.098
ACTCGGAT | 0.268
CGCCGGTA | 0.216
AAGCTAAT | 0.162
CTCCGCAG | -0.136
AACGGAAT | 0.365
AAATAAAA | 0.0817

Sequence | PBM E-score
AATTTATG | 0.307
CAACGTGC | -0.133
CGGATCCG | 0.445
ACCCAACC | -0.191
AGGCTCAC | -0.273
ACCATTCC | 0.0171
ATTTTTTA | 0.274
GGTCCGAA | 0.303
AAGCCGAC | 0.13
CAGGAACA | -0.0366
GAGAGCGC | -0.218
ATGCTCTG | -0.178
GATAGCGC | -0.051
AATACCGC | 0.0781
ATAAAAAC | 0.305
TAGACCGA | 0.105
CTTCCAAA | 0.0435
AATAACCA | 0.0129
CAGGTCGG | -0.119
AAGGCCGG | 0.318
AGTGAGAA | 0.118
AAATATAA | 0.327
GTTCCACA | -0.0536
AAGCGCCG | 0.373
ACTATCGA | -0.203

Sequence | PBM E-score
CTCTAAGC | 0.0215
AATCGGAA | 0.374
CCGGGCCC | 0.262
TAACGGAA | 0.298
AGTATCCC | -0.0953
TCGCTGCA | -0.0505
AGTCGCAA | -0.0383
ACGAATTC | 0.113
GGCGGATA | 0.0758
GACTGGTA | 0.00991
ACGTGCCG | 0.233
CTCGCCGA | 0.193
CCGCGGTC | 0.205
CACCGGCG | 0.238
CAGCCGGC | 0.391
CCGGTCGA | 0.141
GGACCGAC | 0.12
AGCTCCAG | -0.151
AATGCAAT | -0.256
ATAGAAAT | 0.318
GTCGCCGA | 0.219
CATTCCGG | 0.318
CAAATACG | -0.00546
CGGGGAAA | 0.15
TCTCTTAA | 0.126

Sequence | PBM E-score
GCCGGTAC | 0.229
GGCCGGCC | 0.384
AAGCCGGG | 0.246
CTTTAGTA | -0.0339
ATCAGCAG | 0.0226
CGCCGGGA | 0.312
TAAGCTAA | 0.138
GCCGAATA | 0.361
GGCCATAA | -0.102
GAGAGGAC | -0.128
ATTGCGGC | 0.0068
CGGGGGGA | -0.373
CGGCGAAA | 0.35
AAAGCCGT | 0.262
CAGATCGA | -0.0498
GTTTCCGA | 0.286
ATCTCGGC | 0.37
AAATGCTT | 0.0617
CAACCGCC | -0.042
CAATATTA | 0.133
ATTGCCAG | -0.0205
GAAGCAAA | -0.0663
CAGCCGGA | 0.392
TCAGGGGA | -0.252
AGGTTATC | -0.0359
